Among the data in ChEMBL document CHEMBL1961873, “Compounds: GSK PKIS; Assays: Nanosyn kinase panel” (2012) are inhibition values, retold here.

Assay [1] deals with Calcium/calmodulin-dependent protein kinase type II subunit alpha (Homo sapiens) (UniProt Q9UQM7). The note with it: at 1 µM.
The target in assay [2] is Calcium/calmodulin-dependent protein kinase type II subunit delta (Homo sapiens) (UniProt Q13557). The following applies: at 0.1 µM.
The target is the same in assay [3]. The following applies: at 1 µM.
Assay [4] has as its target T1, Calcium/calmodulin-dependent protein kinase type IV (Homo sapiens) (UniProt Q16566).
T1 sequence (whole entry): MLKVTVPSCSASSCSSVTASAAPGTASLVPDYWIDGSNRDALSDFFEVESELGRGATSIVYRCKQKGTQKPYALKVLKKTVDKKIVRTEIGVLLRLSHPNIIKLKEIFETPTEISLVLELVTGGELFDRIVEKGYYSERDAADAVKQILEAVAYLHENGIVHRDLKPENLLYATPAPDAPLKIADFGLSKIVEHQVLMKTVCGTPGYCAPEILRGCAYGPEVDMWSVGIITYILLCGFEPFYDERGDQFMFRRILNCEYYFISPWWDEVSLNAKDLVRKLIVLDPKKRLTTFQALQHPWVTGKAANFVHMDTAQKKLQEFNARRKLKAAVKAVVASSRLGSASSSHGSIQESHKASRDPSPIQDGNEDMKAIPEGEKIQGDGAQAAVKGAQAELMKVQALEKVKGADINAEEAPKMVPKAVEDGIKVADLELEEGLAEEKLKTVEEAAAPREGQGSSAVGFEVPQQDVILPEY
The note with it: at 0.1 µM.

Assay [5] concerns the target T1, Calcium/calmodulin-dependent protein kinase type IV (Homo sapiens). The following applies: at 1 µM.
Assay [6] has as its target T2, Serine/threonine-protein kinase Chk1 (Homo sapiens) (UniProt O14757).
T2 sequence (whole entry): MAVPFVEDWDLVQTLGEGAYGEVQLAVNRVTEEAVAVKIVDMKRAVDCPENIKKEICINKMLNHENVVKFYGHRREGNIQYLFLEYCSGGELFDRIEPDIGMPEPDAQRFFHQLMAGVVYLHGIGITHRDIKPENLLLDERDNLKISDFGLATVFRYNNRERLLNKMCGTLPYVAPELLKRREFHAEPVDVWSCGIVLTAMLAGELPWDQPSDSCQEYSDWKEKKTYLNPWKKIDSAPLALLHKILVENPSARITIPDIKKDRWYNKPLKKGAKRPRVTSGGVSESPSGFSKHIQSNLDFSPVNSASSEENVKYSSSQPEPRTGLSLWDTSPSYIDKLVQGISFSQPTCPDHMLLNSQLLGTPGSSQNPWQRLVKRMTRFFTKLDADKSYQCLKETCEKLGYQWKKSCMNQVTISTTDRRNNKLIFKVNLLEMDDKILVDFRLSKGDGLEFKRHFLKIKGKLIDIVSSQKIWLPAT
The following applies: at 0.1 µM.

The target of assay [7] is T2, Serine/threonine-protein kinase Chk1 (Homo sapiens). The note with it: at 1 µM.
Assay [8] concerns the target Serine/threonine-protein kinase Chk2 (Homo sapiens) (UniProt O96017). The note with it: at 0.1 µM.
The target is the same in assay [9]. The note with it: at 1 µM.
Assay [10] has as its target Death-associated protein kinase 1 (Homo sapiens) (UniProt P53355). The note with it: at 0.1 µM.
Assay [11] shares this target. The note with it: at 1 µM.
Assay [12] deals with T3, Serine/threonine-protein kinase DCLK2 (Homo sapiens) (UniProt Q8N568).
T3 sequence (whole entry): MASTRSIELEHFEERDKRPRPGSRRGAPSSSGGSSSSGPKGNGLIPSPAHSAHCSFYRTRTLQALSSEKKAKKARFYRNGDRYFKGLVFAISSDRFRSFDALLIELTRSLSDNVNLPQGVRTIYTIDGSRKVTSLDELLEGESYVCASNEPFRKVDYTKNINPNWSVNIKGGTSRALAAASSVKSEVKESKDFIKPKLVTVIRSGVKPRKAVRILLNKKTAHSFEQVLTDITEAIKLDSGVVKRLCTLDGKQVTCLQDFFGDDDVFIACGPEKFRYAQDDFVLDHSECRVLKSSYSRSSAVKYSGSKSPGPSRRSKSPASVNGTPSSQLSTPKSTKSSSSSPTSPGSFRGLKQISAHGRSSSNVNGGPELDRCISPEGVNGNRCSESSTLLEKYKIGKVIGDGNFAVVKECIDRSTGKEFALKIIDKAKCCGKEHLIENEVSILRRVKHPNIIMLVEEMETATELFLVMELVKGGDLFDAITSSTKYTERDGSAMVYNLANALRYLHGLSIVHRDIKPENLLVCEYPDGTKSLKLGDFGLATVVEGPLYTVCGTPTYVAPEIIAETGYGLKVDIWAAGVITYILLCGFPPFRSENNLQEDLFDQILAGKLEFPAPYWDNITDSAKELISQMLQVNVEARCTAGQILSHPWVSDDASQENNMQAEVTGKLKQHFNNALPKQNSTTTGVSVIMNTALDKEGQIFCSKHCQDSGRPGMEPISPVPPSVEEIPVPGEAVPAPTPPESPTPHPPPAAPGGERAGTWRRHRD
The following applies: at 0.1 µM.

The target in assay [13] is T3, Serine/threonine-protein kinase DCLK2 (Homo sapiens). The following applies: at 1 µM.
The target of assay [14] is MAP kinase-activated protein kinase 2 (Homo sapiens) (UniProt P49137). The note with it: at 0.1 µM.
The target is the same in assay [15]. The following applies: at 1 µM.
Assay [16] has as its target MAP kinase-activated protein kinase 3 (Homo sapiens) (UniProt Q16644). The note with it: at 0.1 µM.
Assay [17] has the same target. The following applies: at 1 µM.
Assay [18] concerns the target Serine/threonine-protein kinase MARK1 (Homo sapiens) (UniProt Q9P0L2). The note with it: at 0.1 µM.
Assay [19] shares this target. The following applies: at 1 µM.
Assay [20] deals with MAP/microtubule affinity-regulating kinase 3 (Homo sapiens) (UniProt P27448). The note with it: at 0.1 µM.
MAP/microtubule affinity-regulating kinase 3 (Homo sapiens), sequence (P27448 whole entry, looked up): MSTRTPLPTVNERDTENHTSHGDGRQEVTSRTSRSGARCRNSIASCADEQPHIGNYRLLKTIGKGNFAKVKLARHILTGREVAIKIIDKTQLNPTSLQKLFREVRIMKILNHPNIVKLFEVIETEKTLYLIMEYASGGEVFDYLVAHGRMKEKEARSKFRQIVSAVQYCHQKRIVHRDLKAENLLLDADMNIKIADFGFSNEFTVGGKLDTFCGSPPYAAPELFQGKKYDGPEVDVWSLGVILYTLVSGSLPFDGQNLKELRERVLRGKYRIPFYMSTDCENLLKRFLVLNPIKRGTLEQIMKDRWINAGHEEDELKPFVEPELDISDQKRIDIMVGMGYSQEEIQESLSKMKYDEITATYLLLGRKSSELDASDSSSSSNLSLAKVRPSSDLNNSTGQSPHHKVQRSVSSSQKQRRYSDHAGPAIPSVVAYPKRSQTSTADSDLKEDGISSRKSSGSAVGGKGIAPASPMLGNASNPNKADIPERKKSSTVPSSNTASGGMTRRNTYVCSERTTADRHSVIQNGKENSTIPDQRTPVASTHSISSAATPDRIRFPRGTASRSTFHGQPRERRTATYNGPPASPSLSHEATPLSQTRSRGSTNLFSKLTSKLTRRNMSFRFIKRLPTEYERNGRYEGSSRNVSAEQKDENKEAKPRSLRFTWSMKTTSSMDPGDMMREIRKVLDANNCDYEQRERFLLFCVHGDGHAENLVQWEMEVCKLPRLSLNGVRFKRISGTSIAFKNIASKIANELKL

Serine/threonine-protein kinase MARK1 (Homo sapiens), sequence (Q9P0L2 whole entry, looked up): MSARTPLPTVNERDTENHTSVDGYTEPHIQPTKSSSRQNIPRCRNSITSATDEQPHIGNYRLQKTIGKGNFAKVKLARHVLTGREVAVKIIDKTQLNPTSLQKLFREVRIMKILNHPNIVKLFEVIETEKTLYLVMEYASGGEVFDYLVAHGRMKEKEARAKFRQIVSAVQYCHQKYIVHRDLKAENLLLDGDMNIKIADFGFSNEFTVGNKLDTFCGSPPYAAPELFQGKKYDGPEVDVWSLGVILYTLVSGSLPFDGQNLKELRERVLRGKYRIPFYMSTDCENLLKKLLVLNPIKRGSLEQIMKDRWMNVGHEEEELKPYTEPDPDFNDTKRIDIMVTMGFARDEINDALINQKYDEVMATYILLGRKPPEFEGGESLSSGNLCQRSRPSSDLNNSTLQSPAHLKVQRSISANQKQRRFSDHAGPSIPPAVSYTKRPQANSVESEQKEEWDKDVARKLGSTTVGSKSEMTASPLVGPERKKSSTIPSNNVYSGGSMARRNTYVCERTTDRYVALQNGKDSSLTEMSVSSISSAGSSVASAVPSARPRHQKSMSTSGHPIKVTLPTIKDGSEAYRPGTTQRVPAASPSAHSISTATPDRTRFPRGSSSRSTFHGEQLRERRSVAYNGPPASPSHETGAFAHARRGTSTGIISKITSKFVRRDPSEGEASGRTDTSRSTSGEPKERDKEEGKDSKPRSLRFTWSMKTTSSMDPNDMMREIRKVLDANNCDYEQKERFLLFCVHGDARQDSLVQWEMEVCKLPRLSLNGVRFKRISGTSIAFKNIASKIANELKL
MAP kinase-activated protein kinase 3 (Homo sapiens), sequence (Q16644 whole entry, looked up): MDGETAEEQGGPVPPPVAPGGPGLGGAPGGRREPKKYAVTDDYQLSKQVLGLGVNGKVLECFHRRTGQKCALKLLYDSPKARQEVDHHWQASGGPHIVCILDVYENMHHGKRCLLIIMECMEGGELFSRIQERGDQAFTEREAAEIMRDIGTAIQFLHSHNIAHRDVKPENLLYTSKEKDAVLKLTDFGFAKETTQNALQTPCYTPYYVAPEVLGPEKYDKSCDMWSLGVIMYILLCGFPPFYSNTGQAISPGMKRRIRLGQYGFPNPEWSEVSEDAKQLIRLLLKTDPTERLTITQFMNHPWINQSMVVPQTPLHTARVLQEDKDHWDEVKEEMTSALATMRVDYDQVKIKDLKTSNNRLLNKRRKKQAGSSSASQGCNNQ
Death-associated protein kinase 1 (Homo sapiens), sequence (P53355 whole entry, looked up): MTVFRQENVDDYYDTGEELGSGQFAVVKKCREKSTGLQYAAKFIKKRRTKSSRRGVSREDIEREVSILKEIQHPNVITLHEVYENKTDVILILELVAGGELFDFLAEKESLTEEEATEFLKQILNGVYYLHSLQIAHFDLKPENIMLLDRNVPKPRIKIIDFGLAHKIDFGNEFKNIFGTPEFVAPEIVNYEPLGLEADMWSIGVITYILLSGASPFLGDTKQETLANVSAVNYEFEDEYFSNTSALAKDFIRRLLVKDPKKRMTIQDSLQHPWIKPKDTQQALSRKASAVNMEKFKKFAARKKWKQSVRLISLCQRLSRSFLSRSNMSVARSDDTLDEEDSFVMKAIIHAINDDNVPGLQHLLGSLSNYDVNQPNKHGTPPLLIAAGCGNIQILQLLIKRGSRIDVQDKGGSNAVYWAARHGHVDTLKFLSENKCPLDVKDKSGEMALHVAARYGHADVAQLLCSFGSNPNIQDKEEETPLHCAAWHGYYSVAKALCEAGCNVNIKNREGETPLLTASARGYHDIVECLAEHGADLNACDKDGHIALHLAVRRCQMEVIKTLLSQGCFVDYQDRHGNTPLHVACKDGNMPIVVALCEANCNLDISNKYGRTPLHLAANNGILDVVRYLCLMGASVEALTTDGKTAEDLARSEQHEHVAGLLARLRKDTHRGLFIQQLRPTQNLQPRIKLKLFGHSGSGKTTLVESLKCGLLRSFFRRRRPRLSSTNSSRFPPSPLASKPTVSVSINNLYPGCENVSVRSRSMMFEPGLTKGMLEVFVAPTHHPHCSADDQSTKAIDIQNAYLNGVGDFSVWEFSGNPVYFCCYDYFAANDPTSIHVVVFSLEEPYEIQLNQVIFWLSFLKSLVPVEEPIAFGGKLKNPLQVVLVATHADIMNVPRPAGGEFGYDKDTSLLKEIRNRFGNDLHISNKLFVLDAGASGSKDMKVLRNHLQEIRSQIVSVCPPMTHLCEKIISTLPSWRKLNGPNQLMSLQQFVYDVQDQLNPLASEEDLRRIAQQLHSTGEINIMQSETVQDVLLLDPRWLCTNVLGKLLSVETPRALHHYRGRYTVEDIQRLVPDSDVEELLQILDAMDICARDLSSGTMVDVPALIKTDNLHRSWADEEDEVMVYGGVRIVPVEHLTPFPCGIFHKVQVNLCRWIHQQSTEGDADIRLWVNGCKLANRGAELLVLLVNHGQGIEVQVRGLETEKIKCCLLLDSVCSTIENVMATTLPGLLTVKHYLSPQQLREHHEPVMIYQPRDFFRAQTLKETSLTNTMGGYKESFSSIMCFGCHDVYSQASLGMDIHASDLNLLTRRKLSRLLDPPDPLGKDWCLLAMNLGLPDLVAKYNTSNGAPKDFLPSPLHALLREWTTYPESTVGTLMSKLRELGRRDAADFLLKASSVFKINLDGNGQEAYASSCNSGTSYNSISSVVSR
MAP kinase-activated protein kinase 2 (Homo sapiens), sequence (P49137 whole entry, looked up): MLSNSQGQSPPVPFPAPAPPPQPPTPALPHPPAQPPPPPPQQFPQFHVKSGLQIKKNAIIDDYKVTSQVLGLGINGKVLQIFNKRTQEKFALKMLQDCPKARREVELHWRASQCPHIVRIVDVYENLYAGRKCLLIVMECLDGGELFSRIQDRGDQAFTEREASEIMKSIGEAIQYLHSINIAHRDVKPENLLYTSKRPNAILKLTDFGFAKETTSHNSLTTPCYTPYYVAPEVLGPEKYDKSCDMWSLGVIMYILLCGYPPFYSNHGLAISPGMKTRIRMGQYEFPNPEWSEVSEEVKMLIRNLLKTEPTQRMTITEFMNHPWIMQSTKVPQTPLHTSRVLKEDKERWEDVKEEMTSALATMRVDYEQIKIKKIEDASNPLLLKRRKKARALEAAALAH
Serine/threonine-protein kinase Chk2 (Homo sapiens), sequence (O96017 whole entry): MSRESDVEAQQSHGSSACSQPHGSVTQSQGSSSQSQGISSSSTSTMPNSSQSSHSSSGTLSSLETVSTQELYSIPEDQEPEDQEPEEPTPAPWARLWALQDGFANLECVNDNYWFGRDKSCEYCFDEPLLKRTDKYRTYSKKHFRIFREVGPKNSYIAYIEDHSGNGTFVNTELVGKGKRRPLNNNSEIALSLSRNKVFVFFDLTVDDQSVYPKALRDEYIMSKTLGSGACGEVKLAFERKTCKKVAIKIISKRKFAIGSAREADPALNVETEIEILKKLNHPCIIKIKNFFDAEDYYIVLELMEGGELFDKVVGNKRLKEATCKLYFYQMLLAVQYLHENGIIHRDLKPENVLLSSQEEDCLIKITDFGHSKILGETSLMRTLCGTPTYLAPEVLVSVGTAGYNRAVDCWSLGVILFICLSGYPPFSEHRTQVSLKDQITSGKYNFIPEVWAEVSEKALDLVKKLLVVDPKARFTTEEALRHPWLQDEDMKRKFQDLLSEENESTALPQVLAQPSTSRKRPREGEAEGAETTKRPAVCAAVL
Calcium/calmodulin-dependent protein kinase type II subunit alpha (Homo sapiens), sequence (Q9UQM7 whole entry): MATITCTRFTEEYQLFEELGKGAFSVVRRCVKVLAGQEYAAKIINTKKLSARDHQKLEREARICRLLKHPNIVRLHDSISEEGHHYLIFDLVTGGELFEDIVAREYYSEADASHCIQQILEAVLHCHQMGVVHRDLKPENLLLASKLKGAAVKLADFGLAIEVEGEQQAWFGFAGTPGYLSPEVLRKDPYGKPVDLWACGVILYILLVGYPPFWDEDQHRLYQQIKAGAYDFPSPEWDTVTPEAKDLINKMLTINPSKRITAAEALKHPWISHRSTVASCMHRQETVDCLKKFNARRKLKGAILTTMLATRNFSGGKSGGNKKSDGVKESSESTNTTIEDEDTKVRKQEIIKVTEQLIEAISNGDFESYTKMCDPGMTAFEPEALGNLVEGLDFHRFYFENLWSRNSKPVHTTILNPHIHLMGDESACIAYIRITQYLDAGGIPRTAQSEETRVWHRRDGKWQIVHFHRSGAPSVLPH

With `N#Cc1c(NC(=O)c2ccc(F)cc2)sc2c1CCCC2`, the inhibition was -0.01% in assay [1]; 0.08% in assay [2]; 0.72% in [3]; -0.9% in assay [4]; 2.49% in [5]; 0.15% in [6]. In addition, the inhibition in assay [7] is 0.56%; in [8] it was -0.21%; in assay [9], 0.73%; in [10], 0.39%; in [11], 0.36%; in assay [12] it was 0%. For the same compound, the inhibition in assay [13] is 5.74%; in [14], 0.34%; in assay [15] it was -0.56%; in [16] it was 0.8%; in assay [17] it was 0.7%; in assay [18], 1.17%. For the same compound, the inhibition in assay [19] was 0.93%; in [20], -0.62%.

In the case of `Nc1nc(-c2cccc(Cl)c2)c(-c2ccc3ncccc3n2)s1`, the inhibition in assay [1] is 2.48%; in assay [2] it was 2.83%; in assay [3] it was 3.46%; in assay [4], -2.8%; in [5] it was -4.36%; in assay [6], 9.85%. In addition, the inhibition in assay [7] worked out at 12.6%; in assay [8], 10.1%; in [9], 12.7%; in assay [10], 12%; in assay [11], 15.4%; in assay [12], 1.69%. The inhibition stood at 1.16% in [13]; 4.89% in assay [14]; 6.05% in assay [15]; 13.6% in assay [16]; 23.9% in assay [17]; 5.51% in [18]. In addition, the inhibition in assay [19] worked out at 4.17%; in assay [20], 2.28%.

For the compound `CCc1nn2ncccc2c1-c1ccnc(NC2CC2)n1`, the inhibition was determined as 3.03% in [1]; 2.51% in assay [2]; 4.18% in assay [3]; 3.71% in assay [4]; 2.48% in [5]; 2.02% in assay [6]. For the same compound, the inhibition in assay [7] is 2.69%; in assay [8] it was 1.64%; in assay [9], 3.66%; in assay [10], 3.5%; in [11], 1.38%; in assay [12] it was -1.54%. Moreover, the inhibition is 2.15% in assay [13]; 1.44% in assay [14]; 2.07% in assay [15]; 1.73% in [16]; 2.3% in [17]; 0.89% in [18]. Further, the results for the inhibition in assay [19] and in assay [20] were 2.47% and 0.47%, respectively.

On to `CCCN1CCC(c2ccc(Nc3nc(Nc4cc(F)ccc4C(N)=O)c4cc[nH]c4n3)c(OC)c2)CC1`, for which the inhibition in assay [1] stood at 43.6%; in assay [2] it was 20.9%; in [3], 71%; in assay [4], 7.54%; in assay [5], 37.9%; in [6], 0.91%. For the same compound, the inhibition in [7] came out at 10.7%; in assay [8], 58.3%; in [9] it was 80.9%; in assay [10], 3.52%; in [11], 50%; in [12] it was 1.99%. Besides, the inhibition in [13] came to 8.21%; in [14], 1.84%; in assay [15] it was 3.23%; in [16], 5.33%; in assay [17] it was 11.9%; in [18], 9.11%. For the same compound, the results for the inhibition in assay [19] and in [20] were 50.1% and 12.2%, respectively.

As to `CC(=O)NCc1cccc(C#Cc2cncnc2Nc2ccc(OCc3cccc(F)c3)c(Cl)c2)c1`, the inhibition is -0.5% in assay [1]; 0.37% in [2]; 1.1% in assay [3]; 1.04% in [4]; 2.01% in assay [5]; -3.2% in assay [6]. Besides, the inhibition in [7] was -4.26%; in [8], -4.58%; in assay [9], -3.41%; in assay [10], -6.93%; in assay [11] it was -8.59%; in assay [12] it was 1.43%. In addition, the inhibition was 6.49% in assay [13]; -2.58% in assay [14]; -3.05% in assay [15]; -4.92% in assay [16]; -5.42% in assay [17]; 1.88% in assay [18]. Moreover, the inhibition in assay [19] was 2.89%; in assay [20], 1.71%.

Regarding `CCn1cc(-c2ccnc3[nH]ccc23)c(-c2cccc(NC(=O)Nc3ccc(OCc4ccccc4)cc3)c2)n1`, the inhibition in assay [1] was -2.25%; in assay [2], 1.86%; in assay [3] it was -0.28%; in assay [4], 0.6%; in [5] it was -0.67%; in assay [6] it was 1.82%. In addition, the inhibition in assay [7] is -1.06%; in assay [8], -0.17%; in assay [9], -0.76%; in [10], 1.61%; in [11], 1.12%; in assay [12], -1.87%. Besides, the inhibition in [13] is -0.63%; in assay [14] it was -0.39%; in [15], -0.71%; in [16], 0.57%; in assay [17], 1.13%; in [18] it was 0.74%. In addition, the inhibition in [19] is 3.68%; in assay [20], 1.29%.

As for `COC(=O)Nc1nc2ccc(Oc3ccc(NC(=O)Nc4cccc(Cl)c4)cc3)cc2[nH]1`, the inhibition in [1] is -1.94%; in assay [2], 1.3%; in assay [3], 0.37%; in assay [4] it was 0.3%; in assay [5], -1.27%; in assay [6] it was -1.18%. The inhibition is -8.11% in assay [7]; 0.39% in [8]; 0.53% in assay [9]; 0.42% in [10]; -0.2% in assay [11]; -0.66% in assay [12]. Further, the inhibition in assay [13] is 0.75%; in assay [14], -0.07%; in [15], -0.56%; in assay [16] it was 3.71%; in assay [17] it was 4.53%; in [18] it was 0.33%. Moreover, the results for the inhibition in [19] and in [20] were 2.88% and 0.27%, respectively.
